One may read the AC50 as the concentration at which the activity in the assay is half-maximal.

Out of some 16,000 compounds screened, about 5,700 (36%) were called active. About 24% were inconclusive and are not listed. The list shows a part of the results. Unmarked numbers belong to inactive results. The call rests on the fitted dose curve; in most records, active means well fitted curve in the direction sought with a large enough effect; inconclusive means small, poorly fitted or top-dose-only effect, or effect the other way; inactive means no such curve, though single readings can be large or run the other way.
On the % scale 0 is the no-effect control and ±100 the full control effect.

Chain of Cytochrome P450 1A2 (Homo sapiens) (P05177 whole entry, looked up): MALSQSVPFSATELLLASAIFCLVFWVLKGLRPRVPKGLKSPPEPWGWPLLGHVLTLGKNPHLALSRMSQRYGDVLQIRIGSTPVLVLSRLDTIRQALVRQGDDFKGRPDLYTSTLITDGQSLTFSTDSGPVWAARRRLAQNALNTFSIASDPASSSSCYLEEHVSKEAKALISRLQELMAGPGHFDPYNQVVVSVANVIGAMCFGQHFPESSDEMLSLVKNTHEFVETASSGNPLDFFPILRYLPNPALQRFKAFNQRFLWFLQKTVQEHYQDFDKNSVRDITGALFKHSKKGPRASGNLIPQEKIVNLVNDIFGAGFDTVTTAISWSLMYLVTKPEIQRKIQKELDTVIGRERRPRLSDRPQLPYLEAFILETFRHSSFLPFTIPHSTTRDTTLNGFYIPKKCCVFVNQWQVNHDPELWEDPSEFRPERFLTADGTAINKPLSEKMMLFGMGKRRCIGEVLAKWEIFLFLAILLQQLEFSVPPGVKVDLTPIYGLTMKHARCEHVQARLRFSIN

This experiment addresses Cytochrome P450 1A2 (Homo sapiens) (UniProt P05177). Kind of experiment: Cytochrome panel assay with activity outcomes. To be noted: recombinant CYP, pro-luciferin dealkylation, luminescence, p450-cyp1a2; series mostly up to 57.1 µM; activity, negative = inhibition: at the top concentration.
As for `CSc1nc(C)c(CCOC(=O)c2cccc(C)c2)c(=O)[nH]1`, the “activity, negative = inhibition” value is -10.3%.

As for `O=C(O/N=C\c1ccc(N2CCCCC2)c([N+](=O)[O-])c1)c1c(F)cccc1F`, the AC50 was 0.708 µM (active).

Take `Cc1ccc(S(=O)(=O)NCc2ccccc2)cc1`: the AC50 was 0.501 µM (active).

For the molecule `C=CC(=O)NC(C)(C)Cc1ccccc1`, the “activity, negative = inhibition” value was -14.6%.

In the case of `C[C@H]1COC(=O)[C@H]2CCCN2C(=O)[C@@H](C)COC(=O)[C@H](Cc2ccccc2)NC1=O`, the activity, negative = inhibition was -1.22% [at 11.4 µM].

Turning to `CCn1cnc2sc(C(=O)N3CCN(c4ccc(OC)cc4)CC3)c(C)c2c1=O`, the “activity, negative = inhibition” value was 2.44%.

In the case of `CN(C)CCCN1CC(C(=O)O)CC1=O` (centres undefined), the “activity, negative = inhibition” value was -1.61%.

For `COCC(=O)N1CCC2(CCCN(c3ccncc3)C2)CC1`, the “activity, negative = inhibition” value is -16.3%.

In the case of `c1ccc(C2CCC(N3CCC(N4CCCCC4)CC3)CC2)cc1` (centres undefined), the AC50 result was “inactive”.

Consider `COc1ccc2[nH]c(=O)c(NC(N)=S)nc2c1`, for which the AC50 is 3.55 µM (active).

With `Cc1nc2cnc(N3CCNCC3)nc2n(Cc2cccs2)c1=O`, the AC50 is 0.631 µM (active).

For `Cc1ccc(C2=C(Cl)C(=O)C(c3ccc(C)cc3)=C(Cl)C2=O)cc1`, the activity, negative = inhibition was -16.9% [at 2.29 µM].

Take `CC1(C)OC(C(N)=O)C(C(N)=O)O1` (centres undefined): the “activity, negative = inhibition” value is -21.8%.

For the molecule `CCCCOc1ccccc1C1CC(=O)NC2=C1C(=O)CCC2` (centres undefined), the “activity, negative = inhibition” value was -21.7%.

Consider `C/C(O)=C\c1nc2ccccc2oc1=O`, for which the “activity, negative = inhibition” value was -19.9%.

Regarding `Nc1nnc(C(c2ccccc2)c2ccccc2)s1`, the “activity, negative = inhibition” value was -5.01%.

Turning to `COc1ccc2[nH]c3c(c2c1)CN(C)CC3`, the AC50 was 12.6 µM (active).

With `CNC(=O)c1c(I)c(C(=O)NCC(=O)Nc2c(I)c(C(=O)O)c(I)c(C(=O)NCCO)c2I)c(I)c(N(C)C(C)=O)c1I`, the activity, negative = inhibition is -10% [at 25.6 µM].

In the case of `COc1ccc(CNc2ncncc2-c2ccccc2OC)c(OC)c1`, the AC50 was 5.01 µM (active).

Turning to `Cc1ccc2nc(-c3ccc(NC(=O)Cc4cccs4)cc3)[nH]c2c1`, the AC50 is 0.631 µM (active).

`Cc1ccc(C(C(=O)NCc2ccco2)N(C(=O)CNC(=O)c2cccs2)c2ccc(C)cc2C)cc1` (centres undefined): the “activity, negative = inhibition” value is -8.95%.

Take `Cc1ccc(S(=O)(=O)c2nc(S(=O)(=O)c3ccc(C)cc3)c(NCc3ccco3)s2)cc1`: the “activity, negative = inhibition” value is -0.958%.

On to `CCCN(C/C=C\I)[C@@H]1CCc2cccc(O)c2C1`, for which the AC50 is 2.51 µM (active).

On to `O=C(COc1ccccc1)Nc1ccc(-c2nnc(-c3ccco3)o2)cc1`, for which the “activity, negative = inhibition” value was 7.06%.

For `CN(Cc1ccco1)c1ncncc1-c1cccc(NS(C)(=O)=O)c1`, the AC50 is 15.8 µM (active).

Regarding `O=C1CCCCCC1C1(O)C(=O)Nc2ccc(Br)cc21` (centres undefined), the “activity, negative = inhibition” value is -18.8%.

As for `Cn1c(/C=N/NC(=O)c2ccccc2Br)nc2ccccc21`, the AC50 was 2.51 µM (active).

For the molecule `COc1cc(/C=C(/NC(=O)c2ccccc2)C(=O)Nc2ccccc2)c([N+](=O)[O-])cc1OC`, the “activity, negative = inhibition” value is -9.31%.

On to `COc1cccc(Cn2c(=O)c(-c3ccc(Cl)cc3)nc3cnc(N4CCN(C)CC4)nc32)c1`, for which the “activity, negative = inhibition” value is -16.3%.

For the molecule `COc1ccccc1CN1CCC2(CC1)CCN(C(=O)c1c(C)noc1C)CC2`, the “activity, negative = inhibition” value is -17.2%.

In the case of `CC(=O)Nc1nc2ccccc2n1Cc1ccccc1`, the AC50 was 14.1 µM (active).

Regarding `CCN(CC)c1ccc2cc(C(C)=O)c(=O)oc2c1`, the AC50 is 0.891 µM (active).

As to `Cn1c(=O)c2[nH]c(CCCc3ccc([N+](=O)[O-])cc3)nc2n(C)c1=O`, the activity, negative = inhibition is -18.9% [at 11.4 µM].

`CC(Cc1ccccc1)NC(=O)CSc1nc2nc3c(cc2c(=O)n1-c1ccccc1)COC(C)(C)C3` (centres undefined): the “activity, negative = inhibition” value is -3.43%.

For the molecule `CC(C)COP(=O)(OCC(C)C)C(O)c1ccccc1F` (centres undefined), the “activity, negative = inhibition” value is -3.98%.

Regarding `Cc1ccc(C(=O)NC(=S)Nc2cc(-c3nc4ccccc4s3)ccc2C)cc1`, the “activity, negative = inhibition” value is -18.7%.

Take `Cc1nn(CCc2n[nH]c(=S)n2-c2ccc(F)c(Cl)c2)c(C)c1[N+](=O)[O-]`: the “activity, negative = inhibition” value is -3.99%.

In the case of `Cc1c(OC(=O)c2ccc([N+](=O)[O-])cc2)c2c(c[n+]1C)COC(C)(C)OC2`, the AC50 was 17.8 µM (active).

Take `OC[C@@H]1O[C@@H](n2cnc3cncnc32)[C@@H](O)[C@H]1O`: the “activity, negative = inhibition” value is 0.567%.

Consider `O=C(Nc1ccccc1C(=O)Nc1ccc2c(c1)OCO2)c1ccco1`, for which the AC50 is 8.91 µM (active).

`O=C(Nc1ncn[nH]1)c1ccc([N+](=O)[O-])cc1[N+](=O)[O-]`: the “activity, negative = inhibition” value is -24%.

Regarding `O=C1CN=C(Nc2ccccc2)N1Cc1cccs1`, the AC50 was 12.6 µM (active).

`Cn1c(=O)cc(OCCCC(=O)Nc2cccnc2)c2ccccc21`: the AC50 is 2 µM (active).

For `Cc1noc(C)c1-c1cc(NCc2cccnc2)ncn1`, the AC50 was 1 µM (active).

As to `O=C(c1csnn1)N1CCC2(CCN(Cc3nccs3)CC2)CC1`, the “activity, negative = inhibition” value is -4.92%.

Take `CCC1CCCCN1Cc1cc(OC)c(O)c([N+](=O)[O-])c1` (centres undefined): the AC50 result is “inactive”.

For `O=C(N=NC(=O)c1ccc2c(O)n(C3CCCCC3)c(O)c2c1)c1cccnc1`, the “activity, negative = inhibition” value is 20.1%.

In the case of `Cn1c(=O)c(C(=O)CN2CCOCC2)c(N)n(Cc2ccccc2)c1=O`, the “activity, negative = inhibition” value is 7.04%.

For `CN(C)S(=O)(=O)Oc1ccsc1C(=O)Nc1ccc(Cl)cc1`, the AC50 is 0.891 µM (active).

These data come from PubChem BioAssay AID1851 (National Center for Advancing Translational Sciences (NCATS), 2009).
